PubChem BioAssay (NCI)
Compounds without any hit were thinned out: in the full panel of roughly 79,000, 15% have a hit. Cut-off read from the data, not from the text of the source: active = growth inhibition above about 70%; inactive = the rest.

Legend:
[1] = NCI Yeast Anticancer Drug Screen. Data for the rad52 strain (AID 147);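 note: 0% = growth of vehicle-treated control cultures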; conditions: S. cerevisiae rad52 mutant growth inhibition, active compounds read high
Summary of the method: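 The repair-mutant yeast strain was incubated with compounds, then growth was read and inhibition derived relative to vehicle.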

[2] = NCI Yeast Anticancer Drug Screen. Data for the wt1 strain (AID 149);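 note: 0% = growth of vehicle-treated wt1 cultures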; conditions: S. cerevisiae wt1 strain (SPY 50644) growth inhibition, active compounds read high
Summary of the method: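 Using yeast strain wt1, compound-induced growth inhibition was determined against vehicle-treated cultures.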

[3] = NCI Yeast Anticancer Drug Screen. Data for the rad50EPP+ strain (AID 151);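 note: 0% = growth of vehicle-treated control cultures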; conditions: S. cerevisiae rad50 mutant strain, active compounds read high
Summary of the method: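 Vehicle-normalised growth inhibition; rad50EPP+ yeast strain, altered in DNA damage repair, compound-treated.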

[4] = NCI Yeast Anticancer Drug Screen. Data for the mgt1 strain (AID 153); conditions: S. cerevisiae mgt1 mutant growth inhibition, active compounds read high
Summary of the method: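 Vehicle-normalized growth inhibition is determined in mgt1 yeast, a strain selected for a defined alteration in DNA repair or cell cycle control.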

[5] = NCI Yeast Anticancer Drug Screen. Data for the rad50 strain (AID 155);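 note: 0% = growth of vehicle-only cultures of the same strain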; conditions: S. cerevisiae rad50 strain growth inhibition, active compounds read high
Summary of the method: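 Relative growth inhibition (compound vs vehicle) was measured in yeast with a defined repair-gene alteration.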

[6] = NCI Yeast Anticancer Drug Screen. Data for the mec2-1 strain (AID 157); conditions: S. cerevisiae mec2-1 strain, active compounds read high
Summary of the method: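 Mutant yeast (mec2-1) grown with compound; growth inhibition relative to vehicle control reported.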

[7] = NCI Yeast Anticancer Drug Screen. Data for the rad14 strain (AID 159);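 note: 0% = growth of vehicle-treated control cultures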; conditions: S. cerevisiae rad14 strain growth inhibition, active compounds read high
Summary of the method: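 Screen for anticancer potential: a yeast strain altered in DNA damage repair is grown with compound, and reduced growth is quantified against vehicle controls.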

[8] = at 5.0 µM (retest, dose inferred, filed as 0.5)
[9] = at 50.0 µM (retest, dose inferred, filed as 5.0)

Measured: growth inhibition

O=C(CC(=O)n1nc(-c2ccccc2)c(N=Nc2ccccc2C(=O)O)c1-c1ccccc1)Nc1ccc(Cl)cc1
inactive: [1]; at 1.2 µM -2% | [1]; at 3.7 µM -1% | [1]; at 11.0 µM -1% | [1]; at 33.0 µM -2% | [1]; at 100.0 µM 8% | [2]; at 1.2 µM -1% | [2]; at 3.7 µM -4% | [2]; at 11.0 µM -3% | [2]; at 33.0 µM -4% | [2]; at 100.0 µM -4% | [3]; at 1.2 µM 2% | [3]; at 3.7 µM 6% | [3]; at 11.0 µM 15% | [3]; at 33.0 µM 23% | [3]; at 100.0 µM 37% | [4]; at 1.2 µM -2% | [4]; at 3.7 µM -3% | [4]; at 11.0 µM -5% | [4]; at 33.0 µM -6% | [4]; at 100.0 µM 7% | [5]; at 1.2 µM -2% | [5]; at 3.7 µM 1% | [5]; [8] 7% | [5]; at 11.0 µM 1% | [5]; at 33.0 µM 2% | [5]; [9] 16% | [5]; at 50.0 µM 49% | [5]; at 100.0 µM 14% | [6]; at 1.2 µM -2% | [6]; at 3.7 µM -1% | [6]; [8] 3% | [6]; at 11.0 µM -2% | [6]; at 33.0 µM -3% | [6]; [9] 4% | [6]; at 50.0 µM 36.2% | [6]; at 100.0 µM 2% | [7]; at 1.2 µM -1% | [7]; at 3.7 µM 2% | [7]; at 11.0 µM 3% | [7]; at 33.0 µM 3% | [7]; at 100.0 µM 29%
